Source: PubChem (ICCB-Longwood Screening Facility, Harvard Medical School)
S aureus helic: blocks Staphylococcus aureus DNA helicase | 120,000 tested, 0.05% active | inhibition, % (test concentration not listed) | purified S. aureus helicase, fluorescence unwinding assay | AID 485395; in the data active = inhibition above about 25%, passing the limit was not always enough
Sa growth 42C: blocks Staphylococcus aureus growth; S. aureus RN4220 growth, OD600, 20 h, 42 °C; active compounds read low; relative growth, % (no concentration beside the values); 170,000 tested, 0.53% active;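 active = relative growth at most 50% at the other temperature and 20+ points below 30 °C, or under 10% at both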
Each line names hits and unclear results; the compound was inactive in the other large screens. The full list was thinned out, with hits kept by preference.

O=C1C(=Cc2ccc(F)cc2)C(=O)c2ccccc21	none (no result: S aureus helic)
O=C(C1CCC1)N(c1nccs1)C1CCCCC1	none
C=CCNC(=O)Nc1ccc(F)c(Cl)c1	none
CCOC(=O)c1nn(-c2ccccc2)c(=O)cc1OCC(=O)NCc1ccc2c(c1)OCO2	none
Cc1cc2ncc(-c3ccccc3)nc2cc1C	none
Nc1n[nH]c(Cc2ccccc2)c1-c1ccccc1	none
CC1COc2c(N3CCN(C)CC3)c(F)cc3c(=O)c(C(=O)N4CCN(c5ncccn5)CC4)cn1c23 (stereo not given)	none
CC1=NN(c2cccc(C(F)(F)F)c2)C(=O)C1	Sa growth 42C 0.4
CC(=O)N1CCN(C(=O)Nc2c[nH]c3ccccc23)CC1	Sa growth 42C 6.1
O=C1CN(C(=O)c2ccc(Cl)c(S(=O)(=O)N3CCCCCC3)c2)c2ccccc2N1	none
S=c1nc2ccccc2c2nc(COc3ccccc3Br)[nH]n12	Sa growth 42C 0.6
O=C(NCCN1CCOCC1)Nc1c[nH]c2ccccc12	Sa growth 42C 3.2
O=C1c2ccccc2C(=O)c2c1oc1c3c(ccc21)OCN(C1CCS(=O)(=O)C1)C3 (stereo not given)	Sa growth 42C 7.6
Cc1ccc(CNc2ncnc3c2oc2ccccc23)cc1	none
CSCc1nnc(NC(=O)c2ccc(S(=O)(=O)N(C)Cc3ccccc3)cc2)o1	Sa growth 42C 2.4
CCOC(=O)c1c(-c2ccccc2)oc2ccc(OCC)cc12	Sa growth 42C 48
CCOCCC(=O)Nc1ccccc1C(F)(F)F	none
C=CCN(CC=C)S(=O)(=O)c1ccc(C(=O)Nc2nnc(COC)o2)cc1	none
COc1ccc(N(Cc2ccccc2)C(=O)c2nc(SC)ncc2Cl)cc1	none (no result: S aureus helic)
CO[C@H]1C[C@H](O[C@H]2[C@H](C)[C@@H](OC3O[C@H](C)C[C@H](N(C)C)[C@H]3OC(C)=O)[C@@H](C)C[C@]3(CO3)C(=O)[C@H](C)[C@@H](OC(C)=O)[C@@H](C)[C@@H](C)OC(=O)[C@@H]2C)O[C@@H](C)[C@@H]1OC(C)=O (stereo not given in full)	none (no result: S aureus helic)
O=C(O)C(=O)/C=C(\O)c1ccccc1	none (no result: S aureus helic)
O=C1CN(C(=O)Cn2cnc3ccc(Cl)cc3c2=O)c2ccccc2N1	none
COc1cc(Cc2cc(OC)c(C)cc2OC)c(OC)cc1C	none (no result: S aureus helic)
O=C1OC(c2ccccc2)=C/C1=C/c1ccccc1	Sa growth 42C -0.6 (no result: S aureus helic)
CSc1cccc(-c2nnc(NC(=O)c3ccc4c(c3)OCCO4)o2)c1	Sa growth 42C 7.7 (no result: S aureus helic)
Nc1nc(O)c(C2=c3cc(Br)ccc3=NC2=O)s1	none
O=C(NCC1CCCO1)c1cc2sccc2n1Cc1ccc(F)cc1 (stereo not given)	none
CCc1ccc(-c2cc(C)no2)cc1S(=O)(=O)N1CCC(c2ccccc2)C1 (stereo not given)	none
COC(=O)c1cn(-c2ccccc2)nc1-c1cccs1	Sa growth 42C 18
CCOC(=O)c1cc2sccc2n1CC(=O)NC(C)C	none
CCCCOc1ccc(-n2c(N)c(C#N)c3nc4ccccc4nc32)cc1	none
O=C(Cn1cncn1)N/N=C/c1ccccc1OC(=O)/C=C1\SC(=O)NC1=O	none
CCN(CC)S(=O)(=O)c1ccc(C(=O)Nc2ncn(Cc3ccccc3)n2)cc1	none
CC1=C(C)CS(=NC(=O)c2ccccc2)N(C(=O)c2ccccc2)C1 (stereo not given)	none
COc1ccc(-c2cc(C(F)(F)F)nc(S(C)(=O)=O)n2)cc1	Sa growth 42C 28 (no result: S aureus helic)
NC(=O)NN=C1CCN(Cc2ccccc2)CC1	none
COc1nonc1NC(C)=O	none
CN(c1ccccc1)S(=O)(=O)c1ccc(C(=O)O)cc1	none
COc1ccc(-c2cn3c4ccccc4nc3n2CCN2CCN(CCO)CC2)cc1	none
CC1Cc2ccccc2N1C(=O)Nc1c[nH]c2ccccc12 (stereo not given)	none
CCc1nnc(NC(=O)c2ccc(S(=O)(=O)N(C)C)cc2)o1	none
Cc1ccc2c(Cl)cc(Cl)c(OCC(=O)NCc3ccco3)c2n1	Sa growth 42C -1.6
Cc1cc(O)ccc1Sc1ccc(O)cc1C	Sa growth 42C 30
CC12C(=O)N(c3cccc(C(=O)O)c3)C(=O)C1C1C=CC2C1 (stereo not given)	none
Cc1sc(NC(=O)c2ccccc2F)c(C(=O)c2ccc(Cl)cc2)c1C	none
O=S(=O)(c1ccccc1)c1nc(-c2ccc(F)cc2)oc1NCc1ccccc1	none (no result: S aureus helic)
O=C(NCSCc1cccc(C(F)(F)F)c1)Nc1ccc(F)c(Cl)c1	Sa growth 42C 9.0 (no result: S aureus helic)
Cc1ccc(-n2c(O)c(C=NCCN3CCOCC3)c3ccccc3c2=O)cc1C	none
O=C1OC(c2ccccc2)=C/C1=C/c1ccc(Cl)cc1	none
Cc1cc(OCC(=O)NCc2ccco2)c(C)cc1Br	none
Cc1cc(=O)[nH]c(SCC(=O)Nc2ccc(Br)cc2)c1C#N	Sa growth 42C 7.7
CC1CCCCN1C(=O)Nc1c[nH]c2ccccc12 (stereo not given)	Sa growth 42C 2.7
Cc1nc(-c2cccc(NC(=O)/C=C\C(=O)O)c2)cs1	none (no result: Sa growth 42C)
CO[C@H]1C[C@H](O[C@H]2[C@H](C)[C@@H](OC3O[C@H](C)C[C@H](N(C)C)[C@H]3O)[C@@H](C)C[C@]3(CO3)C(=O)[C@H](C)[C@@H](O)[C@@H](C)[C@@H](C)OC(=O)[C@@H]2C)O[C@@H](C)[C@@H]1O (stereo not given in full)	Sa growth 42C -0.6 (no result: S aureus helic)
Cn1cc(S(=O)(=O)c2ccccc2)c(=O)c2cc(F)c(N3CCN(c4ccc(F)cc4)CC3)cc21	none (no result: S aureus helic)
Cc1ccc(N=Cc2cn(-c3ccccc3)nc2-c2ccccc2)cc1	none
CCS(=O)(=O)c1ncc(Cl)c(C(=O)N(Cc2ccccc2)c2ccc(OC)cc2)n1	Sa growth 42C 5.0 (no result: S aureus helic)
O=C(CNCc1ccccc1F)NC(=O)Nc1ccc2c(c1)OCCO2	none
N#Cc1c(Cl)cccc1-n1ccnc1	none
O=S(=O)(c1cc(Cl)ccc1Cl)N1CCCCC1	none (no result: S aureus helic)
NC(N)=N/N=C/c1cn(-c2ccccc2)nc1-c1ccccc1	Sa growth 42C -1.6
COc1ccccc1NS(=O)(=O)c1ccc2oc(Nc3ccc(S(=O)(=O)N4CCCCC4)cc3)nc2c1	none
O=C1C=C(Cc2ccc(F)cc2)C(=O)c2ccccc21	Sa growth 42C 0.2
O=C(/C=C(\O)c1ccccc1)C(F)(F)C(F)F	Sa growth 42C -0.8
CCSc1ncc(Cl)c(C(=O)N(Cc2ccccc2)Cc2ccco2)n1	none (no result: S aureus helic)
CCN(c1ccc2oc3ccccc3c2c1)S(=O)(=O)c1ccc(C#N)cc1	Sa growth 42C 45
C=C(C)C1Cc2cc(/C=C/C(=O)O)c(O)cc2O1 (stereo not given)	Sa growth 42C 0.5
N#C/C(C(N)=O)=C1/C(=O)Nc2ccc(Br)cc21	Sa growth 42C 9.1
Oc1c(Cl)cc(Cl)cc1Sc1cc(Cl)cc(Cl)c1O	Sa growth 42C -0.6 (no result: S aureus helic)
O=C1CCCN1CCCNc1nsc2ccccc12	none
COC(=O)C1=C(N)N(c2ccc(F)cc2)C2=C(C(=O)CC(C)(C)C2)C1c1ccccc1 (stereo not given)	none
CC(OC(=O)COc1cccc(C(F)(F)F)c1)C(N)=O (stereo not given)	none
COC(=O)N/N=C/c1ccc(C(C)C)cc1	none
CCN(C(=O)CSc1nnc(C(C)(C)C)n1N)c1cccc2ccccc12	none
